Rows were chosen to be rich in hits. Some 2.3% of all compounds tested hit in one or more screens of this group.
Akt phos inh: inhibitors of Akt phosphorylation. Neuro2A IGF-stimulated pAkt S473 HTRF, 20 min; stronger effect = lower value. activity change, % for hits at 50 µM. 360,000 tested, 0.32% active. AID 651550; in the data active = activity change below about -80%; inconclusive = mostly about -51% to -80%; note: % is set by controls: 0 for no effect and ±100 for the full control effect
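Neuro2A cells in DMEM with 0.5% FBS, overnight at 37 deg C, given compound at single 50 µM final, then IGF (6 nM final) for 20 min at 37 deg C. Lysed; phospho-Akt Ser473 by HTRF after 24 h, 665/615 ratio.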
TDP-43 yeast inh: TDP-43 toxicity inhibition in yeast; 410,000 tested, 1.8% active; Potency, µM (top dose mostly 46.1 µM), without a hit: top-dose growth rescue (activation), usual class: activators; AID 652104; TDP-43 expressing yeast growth rescue, BacTiter-Glo, 24 h; note: potency is the fitted concentration of half-maximal effect; % of control where 0% means no effect; nearly all actives have a fitted effect of over 50% in size
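In this qHTS, compounds that restore growth of yeast expressing TDP-43 appear as activators. Cells (OD600=0.02, galactose medium, raffinose-pregrown) are incubated with compound 24 hr at 30 deg C and growth is quantified by BacTiter-Glo.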
aSyn yeast inh: alpha-synuclein toxicity inhibition in yeast; Yeast expressing alpha-synuclein, growth rescue, BacTiter-Glo, 24 h; 370,000 tested, 0.14% active; Potency, µM (series often up to 46.1 µM), for inactives: at the highest dose growth rescue (activation), most hits filed as activators; AID 652106; note: potency is the fitted concentration of half-maximal effect; % of control where 0% means no effect; nearly all actives have a fitted effect of over 65% in size
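Screening used galactose-induced yeast with toxic alpha-synuclein levels, exposed to compound for 24 hr at 30 deg C. Cell growth, read with BacTiter-Glo luminescence, gave the measured signal.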
Abeta yeast res: restores growth of yeast expressing A-beta42 peptide. yeast expressing A-beta42, growth rescue, OD600, 48 h; response scale: 0% DMSO, 100% iron-clioquinol control. Potency, µM (doses to about 46.1 µM), usual class: activators. 410,000 tested, 0.063% active; note: potency is the fitted concentration of half-maximal effect; nearly all actives have a fitted effect of over 55% in size
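Yeast A-beta toxicity model in growth medium with pinned compounds, 48 h at 30 C; growth read as absorbance at 600 nm. Normalized to FeCl3/clioquinol equimolar mix (positive) and DMSO (negative).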
FUS yeast rescue: FUS proteinopathy suppression in yeast | 390,000 tested, 0.24% active | Potency, µM (top dose mostly 76.6 µM), usual class: activators | S. cerevisiae FUS-expressing, growth rescue, OD600, 24 h;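 note: potency is the fitted concentration of half-maximal effect; plate controls were DMSO vehicle for no effect and reference control for full effect; nearly all actives have a fitted effect of over 55% in size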
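Quantitative HTS measuring growth restoration of FUS-toxic yeast. Galactose-induced cells (OD 0.005) were exposed 24hr at 30C to compounds at several concentrations, then absorbance at 600 nm was recorded.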
* marks the source's active call; other numbers are inactive results; i = inactive; u = inconclusive; x = no result shown; [ ] = another dose, or the depositor's remark. Unless noted, calls come from the whole dose curve; as a rule, active = well fitted curve in the direction sought with a large enough effect; inconclusive = small, poorly fitted or top-dose-only effect, or another doubt; inactive = no such curve, though single readings can be large; an effect the other way counts as inactive or inconclusive.

SMILES | Akt phos inh | TDP-43 yeast inh | aSyn yeast inh | Abeta yeast res | FUS yeast rescue
Cc1ccc(NC(=O)c2c(C)oc3ncn(CC(C)C)c(=O)c23)nc1 | x | 8% | x | i | i
Cc1cccc(-c2cc(NC=O)c3ncc(-c4cccc(C(=O)N(C)C)c4)n3c2)c1 | i | 15% | 2% | i | i
NC(=O)Cn1c(=O)n(-c2ccc(F)c(Cl)c2)c(=O)c2sc3ccccc3c21 | x | -13% | x | i | u
Fc1ccc(-c2nc(Nc3cccc(C(F)(F)F)c3)nc3c2COc2ccccc2-3)cc1 | x | 0%[9.22 µM] | x | i | i
COc1cc(OC)cc(C(=O)NCc2ccc3c(c2)CCN3C(=O)c2ccccc2)c1 | x | -13% | x | i | u
COc1ccc(C2C(C#N)=C(N)Oc3cc4c(cc32)OCO4)cc1 (centres undefined) | i | -14% | -8% | i | i
OC[C@H]1OC(Nc2ccc(N=Nc3ccccc3)cc2)[C@@H](O)[C@@H](O)[C@@H]1O (some centres undefined) | i | u | 3% | i | i
CC1=C(C(=O)Nc2ccc(C)cc2C)C(C(C)C)n2nc(SCc3ccccc3Cl)nc2N1 (centres undefined) | x | 9% | x | i | i
Cn1c(C(=O)Nc2ccccc2)cc2sccc21 | i | 13µM* | 6% | i | i
Cc1ccc(CNC(=O)CCCn2c(=O)c3ccccc3n(Cc3ccccc3Cl)c2=O)cc1 | x | 7% | x | i | i
Cc1ccc(CSc2cn(CC(=O)N3CCCC3)c3ccccc23)cc1 | x | 22µM* | x | i | u
O=C(CCNS(=O)(=O)c1ccc(Br)s1)N1CCN(c2ccccc2)CC1 | i | 18µM* | u | i | i
Cc1ccc(Cl)cc1N(C)C(=O)c1cc2c(Cl)nc3ccccc3c2s1 | x | -9% | x | i | i
CCOc1ccc(S(=O)(=O)NCC(c2ccc(N(C)C)cc2)N2CCCC2)cc1 (centres undefined) | x | 8% | x | i | i
COCCN1Cc2cccc(C(=O)Nc3ccc(Cl)cc3Cl)c2C1=O | x | 16µM* | x | i | i
Cc1nc(N)sc1-c1csc(Nc2ccccn2)n1 | -110%* | 9% | 4% | i | i
O=C(Nc1ccc(F)c(Cl)c1)Nc1csc2ccccc12 | i | -8% | -19% | i | i
O=c1ccc2ccccc2c2ccccc12 | i | 3.2µM* | u | i | i
COc1ccc(Cl)cc1NC(=O)c1cc2nc(-c3ccc(C)cc3)cc(C(F)(F)F)n2n1 | x | u | x | i | i
Cc1c(NC(=O)c2ccc(F)c(S(=O)(=O)N3CCOCC3)c2)c(=O)n(-c2ccccc2)n1C | -106%* | -8% | -5% | i | i
CCCc1ccc(C(C)NC(=S)NC2CCCCC2)cc1 (centres undefined) | i | 11% | -15% | 11µM* | i
O=C(Nc1cccnc1)C1Cc2c(-c3ccccc3Oc3ccccc3)ccnc2O1 (centres undefined) | i | 28µM* | 6% | i | i
CCOC(=O)c1ccc(NC(=O)CCc2c(C)nc3c(c(C)nn3-c3ccccc3)c2C)cc1 | x | 24% | x | i | i
C=C1C=C(C)n2ncc(C(=O)Nc3ccc(NC(C)=O)c(Cl)c3)c2N1 | x | x | -4% | x | x
COc1cc(OC)c(NC(=O)c2c(C)oc3ncnc(N4CCCCC4)c23)cc1Cl | x | 14% | x | i | i
SMILES | Akt phos inh | TDP-43 yeast inh | aSyn yeast inh | Abeta yeast res | FUS yeast rescue
CCc1ccc(OCC(=O)NNC(=S)NC(=O)C2CC2)c(Br)c1 | i | -58% | 0% | i | i
Cc1ccc(-c2nc3cc(C)c(Br)c(C)n3c2CC2CCCCC2)cc1 | i | 16% | -10% | i | i
Cc1cnc(C=O)c2cccc([N+](=O)[O-])c12 | i | 20µM* | 14% | i | i
COc1cc(-c2cc3nc(NC4CCCCC4)ccn3n2)cc(OC)c1OC | i | 35µM* | 1% | i | i
CCCCN(CC)C(=O)c1cc2c(=O)n3ccccc3nc2n1C | x | 15% | x | i | i
Cc1ccccc1Cn1ccc(-c2ccc3c(c2)OCO3)n1 | i | 18µM* | -8% | i | i
COc1cccc(CN2C(=O)[C@@H]3Cc4c([nH]c5ccccc45)C(C)(C)N3C2=O)c1 | x | x | x | 10µM* | u
Nc1ccc2cccnc2c1 | x | x | 1% | x | x
COc1ccccc1N(O)C1CC(=O)N(c2ccc(Br)cc2)C1=O (centres undefined) | i | 28µM* | -10% | i | u
CC1CCN(CC2CCN(C(=O)NCc3ccccc3)CC2)CC1 | x | 12% | x | i | i
COc1ccccc1-n1cc(CN2CCc3onc(-c4ccc(Br)cc4)c3C2=O)nn1 | i | 15% | 6% | i | i
O=C(CNS(=O)(=O)c1cccc(Cl)c1)OCc1csc(-c2ccccc2)n1 | i | 11% | u | i | x
CC1CC(=O)c2c(cc3c(-c4c(O)cc(O)c5c(O)c6c(cc45)OC(C)CC6=O)c(O)cc(O)c3c2O)O1 (centres undefined) | i | 35µM* | -21% | i | i
O=C(CCNc1cc(Cl)cc(Cl)c1)c1ccco1 | i | 16µM* | 16% | i | i
O=C1c2ccccc2C(=O)C1c1ccnc2ccccc12 | -122%* | 16% | 18% | i | i
CC(=O)Nc1ccc(C(=O)OCC(=O)c2ccc(S(=O)(=O)N3CCCCC3)cc2)cc1 | i | 0% | -4% | i | 7.9µM*
Nc1nc(Nc2ccccc2F)sc1C(=O)c1ccccc1 | i | 22µM* | -17% | u | i
CCOC(=O)c1cc(-c2ccc(OC)cc2)n(CCC(=O)Nc2cccc(C(C)=O)c2)c1C | x | 10% | x | i | i
COc1ccc(NC(=O)Oc2ccccc2)cc1Cl | i | 18µM* | 10% | i | i
COc1ccc(Nc2nc(-c3ccc4c(c3)NC(=O)CO4)cs2)cc1 | i | u | 3% | i | i
COc1ccc(Sc2nc(-c3ccccn3)ncc2OC)cc1 | i | 2% | 13% | u | i
Cc1ccc(SCC(=O)c2cc(C)c(O)c(C)c2)cc1 | i | 18µM* | -1% | i | i

Bioassay records from PubChem BioAssay.
